D2 ag-1: HTS Assay for Allosteric Agonists of the Human D2 Dopamine Receptor: Primary Screen for Agonists; 0.53% of 340,000 active; AID 485358, 2010; D(2) dopamine receptor (Homo sapiens), P14416; activation, % at 2 µM; HEK293 T-REx D2 cells, calcium flux agonist mode;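 active = activation over 3 SD above normal in the single-dose calcium agonist read, cut at about 30% in these data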; also: 0% is about no effect
Target sequence (P14416 whole entry, looked up): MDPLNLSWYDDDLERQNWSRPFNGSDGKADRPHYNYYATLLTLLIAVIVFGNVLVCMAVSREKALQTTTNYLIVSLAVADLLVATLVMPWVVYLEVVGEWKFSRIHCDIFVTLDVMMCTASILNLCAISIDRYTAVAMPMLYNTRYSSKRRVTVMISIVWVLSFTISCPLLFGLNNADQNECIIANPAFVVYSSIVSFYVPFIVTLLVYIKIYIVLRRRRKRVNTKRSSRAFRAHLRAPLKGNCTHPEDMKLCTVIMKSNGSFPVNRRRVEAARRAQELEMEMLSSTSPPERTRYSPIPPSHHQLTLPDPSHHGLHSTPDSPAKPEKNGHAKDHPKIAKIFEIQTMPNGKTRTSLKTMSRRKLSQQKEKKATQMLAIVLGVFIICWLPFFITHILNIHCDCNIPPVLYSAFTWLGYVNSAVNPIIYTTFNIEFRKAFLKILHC
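Tetracycline-induced HEK293 T-REx cells with force-coupled D2 receptor, plated overnight at 30 C, loaded with no-wash calcium dye. After a 10 s baseline, compound was pin-added and calcium flux read kinetically for 180 s; calcium rises flagged agonists.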
D2 PAM-1: HTS Assay for Positive Allosteric Modulators of the Human D2 Dopamine Receptor: Primary Screen for Potentiators. HEK293 T-REx D2, calcium flux, EC20 dopamine potentiation. AID 485347, 2010. 0.34% of 340,000 active. potentiation, % at 10 µM;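 active = potentiation over 3 SD above the plate norm, cut at about 30% in these data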; also: 0% is about no effect
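Tetracycline-induced Hek293 Trex D2 cells, force-coupled to calcium, loaded with no-wash calcium dye. Compound added with 180 s kinetic read for agonism, then EC20 dopamine and a further 180 s read for potentiation.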
D2 antag: HTS Assay for Allosteric Antagonists of the Human D2 Dopamine Receptor: Primary Screen for Antagonists | AID 485344, 2010 | inhibition, % at 10 µM | 2% of 340,000 active | HEK293 TREx D2 cells, calcium flux, dopamine EC80 | D(2) dopamine receptor (Homo sapiens), P14416; in the data active = inhibition above about 30%; inactive = below that, where a call was filed; also: 0% is about no effect
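Calcium flux kinetic readout in an inducible HEK293 TREx D2 line plated overnight at 30 C. After 180 s compound exposure, an EC80 dopamine challenge follows with another 180 s kinetic read to detect antagonism.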
D2 PAM-2: Beta-Arrestin HTS for Positive Allosteric Modulators of the Human D2 Dopamine Receptor: Potentiators | D(2) dopamine receptor (Homo sapiens), P14416 | DiscoveRx D2 beta-arrestin cells, luminescence, 90 min; 100% = 57 uM dopamine signal | potentiation, % (concentration not given with the values) | 0.23% of 360,000 active; in the data active = potentiation above about 50%
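PathHunter beta-arrestin assay in DiscoveRx D2 cells. Compounds were added with an EC20 of dopamine (50 nM final) for 90 min at 37 deg C. Luminescence was read 1 h after detection reagent, with 57 uM dopamine as the EC100 control.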
D2 ag-2: Beta-Arrestin HTS for Positive Allosteric Modulators of the Human D2 Dopamine Receptor: Agonists; D(2) dopamine receptor (Homo sapiens), P14416; DiscoveRx PathHunter D2 beta-arrestin, luminescence, 90 min; 100% = 57 uM dopamine signal; activation, % (no concentration beside the values); 0.084% of 360,000 active; AID 624465, 2012; in the data active = activation above about 40%
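DiscoveRx PathHunter D2 beta-arrestin cells (2,100/well) attached overnight, then compound-stimulated 90 min at 37 C in HBSS/10 mM HEPES/0.1% Tween-20 buffer; beta-galactosidase complementation read by luminescence after 1 h at ambient temperature. Dopamine 57 uM final (EC100) as control.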
* hit, by the source's call; nt = no result given. Compounds with a hit are over-represented: about 2.4% of the library has one in this group of screens.

SMILES | D2 ag-1 | D2 PAM-1 | D2 antag | D2 PAM-2 | D2 ag-2
N#CCO/N=C/C(=O)Nc1ccc(F)cc1F | -0.8 | 5.8 | 53.2* | -2.6 | -3.6
O=C(CCn1c(=O)sc2ccccc21)NCCC1=CCCCC1 | -3.0 | -39.5 | 37.5* | -19.2 | -2.4
O=C(N/N=C/c1cccc(Br)c1)C1CC(=O)N(c2ccccc2)C1 (stereo unspecified) | 0.4 | -17.4 | 35.4* | -8.0 | 0.0
COc1cccc(CNC(=O)CCc2nnc3n(C)c(=O)c4sccc4n23)c1 | -0.5 | -6.4 | nt | nt | nt
O=[N+]([O-])c1ccc(-c2ccc(C=Nc3cccc4ccccc34)o2)cc1 | -0.6 | 3.7 | -3.7 | 14.5 | -0.4
COc1ccc(-c2cc(C(=O)NCc3ccc(Cl)cc3)no2)cc1OC | 0.0 | -7.1 | -7.5 | -0.2 | 2.4
Cc1ccc(C2CC2/C(=N/O)c2ccc(F)cc2)cc1 (stereo unspecified) | 0.2 | -6.8 | 33.6* | 10.7 | 1.0
COc1ccccc1/C=C\C(=O)NCC(=O)N/N=C/c1ccc(O)cc1O | -1.6 | -21.4 | 77.4* | -11.4 | -2.2
CCN(CC)CCCNC(=O)CN1C(=O)CSc2ccc(S(=O)(=O)N3CCOCC3)cc21 | 0.7 | 15.1 | -13.8 | -1.9 | -1.1
O=C(CSc1ncccn1)NCc1ccc(Cl)cc1 | -0.4 | -2.7 | 35.8* | -2.2 | -3.0
COc1cccc(OC)c1OCCN1CCN(C(c2ccccc2)c2ccccc2)CC1 | 0.5 | -20.2 | -17.1 | -34.0 | -1.2
CC(=O)c1ccc(NC(=O)[C@@H]2CCCN2C2=NS(=O)(=O)c3ccccc32)cc1 | -0.2 | 14.2 | 37.2* | -3.1 | 1.1
CCCC(=O)Nc1nc2nc(-c3ccccc3)cc(=O)n2[nH]1 | 0.0 | 3.0 | 31.8* | -6.5 | -1.4
Cc1cc(C)cc(NC(=O)C(CC(C)C)NC(=O)C2CCCCC2)c1 (stereo unspecified) | 0.1 | 9.4 | nt | nt | nt
O=C(Oc1ccc(Cl)c2ccccc12)N1CCCCC1 | -0.7 | -1.9 | 55.9* | -14.1 | -2.4
CC(=O)Nc1nc(N)n(-c2ccccc2)n1 | 0.3 | -13.0 | 8.2 | -1.3 | -1.6
O=C(c1ccc([N+](=O)[O-])cc1)N1CCN(c2cccc3[nH]ccc23)CC1 | 15.4 | -9.0 | -1.3 | -15.0 | -1.8
CC(C)Cn1c(=O)c2sccc2n2c(CCCC(=O)NCCc3ccc(Cl)cc3)nnc12 | -1.1 | -5.3 | nt | nt | nt
NC(=O)Cn1c(=O)n(-c2ccc(F)c(Cl)c2)c(=O)c2sc3ccccc3c21 | -1.0 | 8.0 | nt | nt | nt
O=C(NC(NNc1ccc([N+](=O)[O-])cc1)(C(F)(F)F)C(F)(F)F)c1ccc(F)cc1 | 7.0 | 7.4 | 3.0 | 61.2* | 14.3
CC(C)(C)OC(=O)N1CCC(c2c(C(=O)NCCN3CCOCC3)cnn2-c2ccc(F)cc2F)CC1 | 0.4 | -5.9 | nt | nt | nt
CC(C)=C1C2CCC1C1C(=O)N(NC(=O)COc3ccc(C(C)(C)C)cc3)C(=O)C21 (stereo unspecified) | -0.4 | 2.7 | 32.1* | -9.1 | -2.4
Cc1ccc(CSCC(=O)Nc2ccccc2C(=O)O)cc1 | -2.6 | -0.9 | -9.4 | 52.1* | 5.1
O=C(NC1CCN(Cc2ccccc2)CC1)c1cccc(OC(F)F)c1 | 0.3 | -22.0 | 81.0* | -24.4 | -3.1
COc1ccc(NC(=O)CSCc2cnn(-c3ccccc3)c2-n2cccc2)cc1 | -1.6 | nt | nt | nt | nt
NS(=O)(=O)c1ccc(CCNC(=O)CNC(=O)c2ccc(Br)o2)cc1 | -0.1 | -25.3 | 65.8* | -5.4 | -3.4

Bioassay records deposited in PubChem BioAssay by National Center for Advancing Translational Sciences (NCATS).
